GPT2 inh: Primary qHTS assay for inhibitors of Glutamate pyruvate transaminase 2 (GPT2); AID 1671188, 2021; Potency, µM (doses to about 57.7 µM), most hits filed as inhibitors; 100,000 compounds, 0.25% hits; Recombinant GPT2, coupled pyruvate oxidase/HRP Amplex Red fluorescence; Alanine aminotransferase 2 (Homo sapiens), Q8TD30; active = well fitted inhibition curve with a large enough effect; inconclusive = small, poorly fitted or top-dose-only effect; note: nearly all actives have a fitted effect of over 60% in size
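Recombinant GPT2 (10ng/uL) with 250uM a-KG and 2mM L-alanine, 30 min at room temperature, in HEPES pH 7.5 buffer. Pyruvate detected by pyruvate oxidase/HRP/Amplex Red fluorescence after 30 min in the dark; AOA (50uM) as positive control.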
hNpr1 antagonist: Natriuretic polypeptide receptor (hNpr1) antagonism - Primary qHTS; HEK293 hNpr1 GloSensor cGMP, ANP-stimulated luminescence; Potency, µM (series often up to 46.3 µM), hits mostly inhibitors; 76,000 compounds, 1.6% hits; AID 1347048, 2019; note: nearly all actives have a fitted effect of over 60% in size
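HEK293 cells stably expressing human Npr1 and cGMP GloSensor pGS-40F, loaded 2 h with 2% GloSensor reagent, given compound 30 min at room temperature. Luminescence read before and 20 min after 0.1 nM hNppA.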
NPR1 antag cnf: Natriuretic polypeptide receptor (hNpr1) antagonism - Confirmation; shares compounds with hNpr1 antagonist; HEK293 hNpr1 cGMP GloSensor luminescence, ANP-stimulated; Potency, µM (series often up to 57.6 µM), most hits filed as inhibitors; 1,400 compounds, 76% hits; AID 1347044, 2019; note: nearly all actives have a fitted effect of over 70% in size
NPR2 antag: Natriuretic polypeptide receptor (hNpr2) antagonism - Subtype selectivity assay | shares compounds with hNpr1 antagonist | AID 1347046, 2019 | HEK293 hNpr2 GloSensor cGMP luminescence, CNP-stimulated | 1,400 compounds, 67% hits | Potency, µM (series often up to 57.6 µM), most hits filed as inhibitors; note: nearly all actives have a fitted effect of over 70% in size
FLuc counter: Natriuretic polypeptide receptor (hNpr1) antagonism - Confirmation firefly luciferase (FLuc) inhibition counterscreen. Potency, µM (series often up to 57.6 µM), most hits filed as inhibitors. shares compounds with hNpr1 antagonist. purified FLuc enzyme, luminescence, Km substrate. AID 1347047, 2019. 1,400 compounds, 0.7% hits; active = well fitted inhibition curve with a large enough effect; inconclusive = small, poorly fitted or top-dose-only effect
GloSensor cGMP: Natriuretic polypeptide receptor (hNpr1) antagonism - Counterscreen GloSensor control cell line; shares compounds with hNpr1 antagonist; HEK293 GloSensor cGMP, SNP-stimulated, luminescence; Potency, µM (highest dose often 57.6 µM), usual class: inhibitors; 1,400 compounds, 69% hits; AID 1347051, 2019; note: nearly all actives have a fitted effect of over 70% in size
Numbers stand for hits; - = inactive; ? = inconclusive; . = no result shown; [ ] = dose if it differs, or a comment. Only a selection was taken, and hits are over-represented in it overall. Unless noted, calls come from the whole dose curve.

SMILES	GPT2 inh	hNpr1 antagonist	NPR1 antag cnf	NPR2 antag	FLuc counter	GloSensor cGMP
CC(=O)c1c(O)cc(O[C@@H]2O[C@H](CO)[C@@H](O)[C@H](O)[C@H]2O)cc1O	-	.	.	.	.	.
O=c1[nH]sc2cc(Cl)ccc12	14µM	.	.	.	.	.
O=C(NC1CCCCC1)O[C@@H]1CO[C@H]2[C@@H]1OC[C@@H]2Nc1nccc(-c2cccs2)n1	-	10µM	5µM	7.9µM	-	7µM
CC1(COCC2CC2)COc2ccc(C(=O)Nc3cccnc3)cc2N1 (stereo not drawn)	?	?	-	-	-	-
O=C(CCC1CCCN(Cc2nc3c(s2)CCCC3)C1)Nc1ccccc1F (stereo not drawn)	-	-	.	.	.	.
O=C1N(CC2CC2)CCOC12CCN([S+](=O)([O-])c1ccccc1)CC2	-	-	.	.	.	.
O=C(c1ccc(F)c(F)c1)N1CCC(n2cc(-c3nc(-c4ccccc4)no3)nn2)C1 (stereo not drawn)	-	11µM	.	.	.	.
COC(=O)c1ccc(COC(=O)C2=CN(C)S(=O)(=O)N=C2C)o1	-	?	24µM	?	-	19µM
Cc1cccc(CC(=O)N2CCC3(CC2)CC(N(C2CC2)S(C)(=O)=O)CCO3)c1 (stereo not drawn)	-	-	.	.	.	.
COc1ccc(C(=O)Nc2ccc(-c3noc([C@@H]4CCCN4C)n3)cn2)cc1	-	?	.	.	.	.
CNC(=O)c1cc(-c2ccccc2C)cc2c1OCCN2Cc1cccnc1	-	?	?	?	-	-
COC(=O)CNC(=O)c1nc(C(C)(C)C)c2ccccn12	-	.	.	.	.	.
CC(C)c1noc(-c2cn(C3CCN(C(=O)c4cccc(F)c4)C3)nn2)n1 (stereo not drawn)	-	?	.	.	.	.
COCC(=O)N1CC[C@@H](CC(=O)O)[C@@H](CCN2CCC(n3c(=O)[nH]c4ccccc43)CC2)C1	-	-	.	.	.	.
CO[C@H]1CN(C2CCN(S(=O)(=O)c3ccc(C#N)cc3)CC2)[C@H]1c1cccnc1	-	.	.	.	.	.
Cc1ccc(CNC(=O)N2CCC(Cc3ccc(C(=O)NC4CC4)cc3)CC2)cc1	-	?	?	?	-	?
CC(=O)N1CCN(C(=O)c2cc(-c3ccc(Cl)cc3Cl)c3nncn3n2)CC1	-	.	.	.	.	.
Cc1nc(C)c(C(=O)N2CCCn3cc(-c4ccccc4F)nc32)s1	-	-	.	.	.	.
CCC(=O)c1c(O)cc(O)cc1O	5µM	.	.	.	.	.
CC1=NS(=O)(=O)N(C)C=C1C(=O)OCc1noc(-c2cccs2)n1	-	10µM	22µM	19µM	-	22µM
CCNC[C@H]1O[C@H](Cc2cc(-c3ccc(F)cc3)on2)CC[C@@H]1O	-	?	?	-	-	?
O=C1c2c(nc(CNCc3cccc(Cl)c3)n2Cc2ccccc2)NCCN1CCOc1ccccc1	-	-	?	?	-	?
CC1(c2ccccc2)N(Cc2ccccc2)C(=O)OC12CCN(Cc1c[nH]c3ccccc13)CC2 (stereo not drawn)	-	?	.	.	.	.
CC1=NS(=O)(=O)N(C)C=C1C(=O)OCc1nc(-c2cccs2)no1	-	?	24µM	?	-	22µM
Cc1cc(O)c2c(c1)C(=O)c1cc(O)cc(O)c1C2=O	-	.	.	.	.	.
COc1ccc(C2Cn3nnc(C(=O)N4CCN(C(=O)c5cc(F)ccc5Cl)CC4)c3CO2)cc1 (stereo not drawn)	-	13µM	.	.	.	.
CCOc1ccc(C2NC(=O)N(CC)C3=C2C(=O)OC3)cc1 (stereo not drawn)	-	-	.	.	.	.
CCc1ccccc1NC(=O)Cn1cccc1-c1nc(-c2ccccc2)no1	-	-	.	.	.	.
COc1cc(CN2CCC(C)(c3noc(C4CCOCC4)n3)CC2)ccc1OC(C)C	-	-	.	.	.	.

Compound activity: PubChem, National Center for Advancing Translational Sciences (NCATS)
